From PubChem
M1 antag = antagonists of human M1 muscarinic receptor; CHO-K1 hM1, Fluo-8 calcium fluorescence, ACh EC80 antagonist; inhibition, % at 3 µM; 360,000 tested, 1.3% active;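 active = percent inhibition above its own plate's cutoff, namely the mean of that plate's compound wells plus 3 SD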;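 also: peak over basal fluorescence ratio during 140 s after agonist addition; 0% = ACh EC80 plus DMSO and 100% = DMSO alone without agonist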
Target sequence (P11229 whole entry, looked up): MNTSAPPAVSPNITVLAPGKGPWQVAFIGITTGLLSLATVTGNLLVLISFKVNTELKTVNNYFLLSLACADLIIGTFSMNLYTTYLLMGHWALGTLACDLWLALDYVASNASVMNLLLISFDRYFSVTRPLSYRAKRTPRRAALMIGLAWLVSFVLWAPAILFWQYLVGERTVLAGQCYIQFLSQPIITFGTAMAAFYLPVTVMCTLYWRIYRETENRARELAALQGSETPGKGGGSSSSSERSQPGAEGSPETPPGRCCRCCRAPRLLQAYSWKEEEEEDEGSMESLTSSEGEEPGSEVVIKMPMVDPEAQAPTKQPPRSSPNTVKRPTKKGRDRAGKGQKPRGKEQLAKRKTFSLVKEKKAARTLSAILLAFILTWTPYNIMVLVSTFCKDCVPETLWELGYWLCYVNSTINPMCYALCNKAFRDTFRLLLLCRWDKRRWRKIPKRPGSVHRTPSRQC
M1 ag parental = counter-screen for M1 agonists: effect in parental CHO-K1 cells. AID 602248. 360,000 tested, 0.48% active. Fluo-8 calcium fluorescence; scaled to maximal ATP response, vehicle zero. activation, % at 3 µM; in the data active = activation above about 15%;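 also: untransfected CHO-K1 host cells lacking M1 receptor as counterscreen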
CHO-K1 Ca antag = counter-screen for M1 antagonists: effect in parental CHO-K1 cells; ATP-induced calcium, Fluo-8 fluorescence; inhibition, % at 3 µM; 360,000 tested, 0.6% active;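 active = inhibition above a per-plate cutoff, the plate's mean sample inhibition plus 3 SD, cut at about 24% in these data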;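 also: 0% = DMSO plus EC80 ATP and 100% = DMSO alone without ATP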
CHRM1 PAM = human CHRM1 positive allosteric modulation; P11229; CHO-K1 hM1, Fluo-8 calcium fluorescence, ACh EC20; 0% = ACh EC20, 100% = maximal ACh; activation, % at 3 µM; 360,000 tested, 0.088% active; AID 588819; in the data active = activation above about 19%, passing the limit was not always enough
CHRM1 agonist = agonists of human M1 muscarinic receptor; P11229; CHO-K1 hM1, Fluo-8 calcium fluorescence, agonist mode; 0% DMSO, 100% acetylcholine EC100; activation, % at 3 µM; 360,000 tested, 0.33% active;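 active = activation above the run's mean compound activation plus 3 SD, cut at about 16% in these data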;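 also: peak over basal fluorescence ratio within a 140 s kinetic read after compound addition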
CHO-K1 Ca PAM = counter-screen for M1 PAMs: effect in parental CHO-K1 cells | ATP EC20, Fluo-8 calcium fluorescence; 0% at ATP EC20, 100% at ATP max | activation, % at 3 µM | 360,000 tested, 0.02% active | AID 602247;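 active = activation above the run cutoff, the mean activation of all test compounds plus 3 SD, cut at about 40% in these data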;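 also: peak over basal fluorescence ratio in a 140 s read after ATP addition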
An asterisk follows results filed as active; . = no result shown. Only some compounds are listed: those with a hit (about 2.3% of all), similar ones and a draw of the others.

SMILES	M1 antag	M1 ag parental	CHO-K1 Ca antag	CHRM1 PAM	CHRM1 agonist	CHO-K1 Ca PAM
O=C(COC(=O)Cc1c[nH]c2ccccc12)NC1CCS(=O)(=O)C1 (centres undefined)	27.2*	-0.1	9.7	-8.4	-1.7	-20.9
COc1ccccc1N1CCN(C(=O)c2n[nH]c3ccccc23)CC1	-4.5	1.6	-13.2	7.5	-3.4	13.9
Nc1ncnc2c1ncn2[C@@H]1O[C@H](CNC(=O)[C@@H]2CCC(=O)N2)[C@@H](O)[C@H]1O	-14.3	0.2	-8.5	10.9	-3.0	3.0
O=C1CC(c2ccc(F)cc2)Cc2nc(N3CCN(c4ccccc4)CC3)ncc21 (centres undefined)	3.8	1.0	40.2*	-3.5	-2.8	-2.1
OC(COC(c1ccc(F)cc1)c1ccc(F)cc1)CN1CCCC(C(F)(F)F)C1 (centres undefined)	-12.5	-0.7	-9.5	4.4	-2.4	-10.7
S=C1NC[C@H](Cc2ccccc2)N1CC1CCN(CCCC2CCCC2)CC1	38.5*	2.3	-9.2	-26.6	-11.2	7.9
Cc1ccc2c(c1)NC(=O)C(CC(=O)Nc1ccc(Br)c(C)c1)O2 (centres undefined)	-10.4	0.2	-9.0	10.5	-1.8	3.1
CCOC(=O)Nc1ccc2c(c1)N(C(=O)CN(CC)CC)c1ccccc1C=C2	72.4*	0.1	-5.2	-35.3	-15.2	-0.3
COc1ccc2c(c1OC)C(=O)OC2	1.0	0.2	7.7	8.8	8.6	-14.6
Cc1nc([N+](=O)[O-])c(SCC(O)CCl)n1Cc1ccc(Cl)cc1 (centres undefined)	12.8	23.1*	14.8	-6.0	-2.9	12.6
CCCc1c(-c2ccc(Cl)cc2)ncn1Cc1ccccc1OC	.	15.6*	2.6	.	.	8.8
CCCc1cc(C(=O)Nc2cccc(Cl)c2C)no1	-4.5	-0.8	-4.5	-2.5	-12.3	-4.0
O=C(NC1CC2CCCC(C1)N2Cc1ccccc1)c1cccc(Cl)c1 (centres undefined)	21.9	0.8	-0.6	-14.5	-7.1	-9.7
Cc1cnc(CN(C)C(=O)C2CCC(=O)N(CCc3ccc(Cl)cc3)C2)[nH]1 (centres undefined)	-5.6	-0.1	-0.1	2.8	-6.8	0.7
COc1ccc(-c2nc(-c3ccc(NC(=O)c4ccncc4)cc3)no2)cc1OC	38.5*	4.4	7.8	-20.6	-0.1	-7.3
CCOc1ccc(-n2nnc3c(=O)n(CC(=O)N4CCCc5ccccc54)cnc32)cc1	74.3*	-0.7	4.0	-32.0	-10.0	13.4
O=c1[nH][nH]c2c1[C@H](c1ccc(Cl)cc1)O[C@H](C1CC1)C2	.	0.1	-1.1	.	.	0.2
O=c1[nH]c2ccccc2nc1-c1nnnn1Cc1ccccc1	.	0.5	-8.4	.	.	6.6
CC1CCN(CC(=O)N2c3ccccc3CCc3ccccc32)CC1	72.2*	0.3	-6.6	-27.1	-7.0	-6.5
O=[N+]([O-])c1cccc(-c2ccn[nH]2)c1	-1.9	1.0	-6.4	30.6*	-2.1	2.2
CSc1ccc(Cn2nnc(C(=O)NCc3ccccc3)c2N)cc1	14.2	19.0*	-0.9	-2.5	33.7*	21.9
CN(C)S(=O)(=O)c1ccc(C(=O)Nc2ccccc2C(=O)NCCCN2CCOCC2)cc1	-8.3	-0.4	14.3	12.8	-4.0	-16.1
COc1ccc(N2C(=O)[C@@H]3[C@H](C2=O)[C@H]2c4ccccc4C=CN2[C@@H]3C(=O)Nc2ccccc2)cc1	10.0	0.6	-0.6	-7.7	50.4*	11.3
COC(=O)c1ccc2c(c1)sc(=NC(=O)CCS(=O)(=O)c1ccccc1)n2C	-1.5	2.1	-10.6	1.1	-2.3	25.8
Cc1nc(C(=O)N2CCCC(C(=O)c3cccc(OC(C)C)c3)C2)cs1 (centres undefined)	-4.2	3.6	0.9	5.8	-0.4	1.0
SMILES	M1 antag	M1 ag parental	CHO-K1 Ca antag	CHRM1 PAM	CHRM1 agonist	CHO-K1 Ca PAM
O=C(CCN1CCN(c2ccc([N+](=O)[O-])cc2)CC1)c1ccc(Cl)cc1	37.8*	9.9	16.8	-18.7	-4.4	-8.8
COc1ccc(CN2CC(C(=O)NCCCN3CCCC(C)C3)CC2=O)cc1 (centres undefined)	0.3	0.0	2.1	0.7	-13.5	4.0
CNS(=O)(=O)c1cccc(C(=O)NCC(c2cccs2)N(C)C)c1 (centres undefined)	-3.2	0.5	-8.8	-2.3	-5.2	20.2
C1=C(CCNc2ncnc3c2[nH]c2ccccc23)CCCC1	22.1	15.4*	29.2*	-12.7	-4.2	6.4
O=C(Nc1nnc([C@@H]2C[C@H](O)[C@@H](CO)O2)s1)c1cccc(OC(F)(F)F)c1	-14.3	-0.1	3.2	10.1	-2.9	11.0
CC(C)c1cccc(C(C)C)c1OCCCCN1CCCC1	33.2*	1.4	-16.7	-27.5	-8.4	26.4
CC1(C(O)(C#CC[N+]2(C)CCCCC2)c2ccccc2)CCCC1 (centres undefined)	71.8*	-0.2	21.8	-31.7	-13.4	-15.5
CN(C)S(=O)(=O)c1ccc(Cl)c(NC(=O)CSc2nc3c(cc2C#N)C(=O)CCC3)c1	14.7	16.6*	2.6	-7.9	-8.8	19.3
c1ccc(-c2nnc(N3CCN(c4ccccn4)CC3)c3ccccc23)cc1	47.5*	2.1	20.9	-17.9	-3.2	-7.2
Cc1ccc(-c2[nH]ncc2C(=O)c2ccc(Br)cc2)c(O)c1	-10.8	3.2	-0.8	10.6	-0.8	3.8
CC(=O)N(c1ccccc1)C1CCCC1	-6.6	-0.1	-11.8	1.6	-9.9	27.1
C=CCc1cccc(/C=N/NC(=O)c2ccccc2OC)c1O	-2.2	1.4	1.3	-3.0	-7.5	12.0
COc1ccc(C(=O)/C=C/Nc2cc(C)ccn2)cc1	1.1	0.0	1.4	1.2	-3.2	-9.9
Cc1ccc(-c2nnn(CC(=O)N3CCN(c4ccccc4)CC3)n2)o1	-21.4	0.5	-18.2	29.6*	3.5	8.3
CCOc1ccc(CN(CC)C(=O)Cc2c[nH]c3ccccc23)cc1OC	-9.6	3.2	-18.6	11.1	-0.2	7.2
O=C1N(Cc2cccc(Cl)c2)C[C@@H]2C[C@@H](c3ccccn3)N3CCC[C@@]123	-8.9	1.0	-11.7	-3.8	-5.6	20.4
COc1ccc(NC(=O)CN2CCN(C3c4ccccc4-c4ccccc43)CC2)cc1	-0.5	1.9	-27.1	5.8	-4.4	52.8*
Cc1nnc2ccc(-c3cccc(NS(=O)(=O)c4ccccc4Cl)c3)nn12	2.0	0.4	-21.3	-3.4	-6.5	6.8
O=S(=O)(c1ccc(N2CCCC2)nc1)N1CCCC1	-1.5	4.7	-10.6	1.7	-6.4	4.4
CS(=O)(=O)Nc1ccc(-c2cccc3nccn23)cc1	24.1*	0.0	6.4	-12.1	-2.5	-0.1
